{"source": "PubChem BioAssay (Tox21)", "note": "Results filed as inconclusive are left out. The source made the active and inactive calls. The call rests on the fitted dose curve. On the % scale 0 is the no-effect control and ±100 the full control effect.", "data": [{"biological_target": "Acetylcholinesterase (Homo sapiens) (UniProt P22303)", "sequence (P22303 whole entry, looked up)": "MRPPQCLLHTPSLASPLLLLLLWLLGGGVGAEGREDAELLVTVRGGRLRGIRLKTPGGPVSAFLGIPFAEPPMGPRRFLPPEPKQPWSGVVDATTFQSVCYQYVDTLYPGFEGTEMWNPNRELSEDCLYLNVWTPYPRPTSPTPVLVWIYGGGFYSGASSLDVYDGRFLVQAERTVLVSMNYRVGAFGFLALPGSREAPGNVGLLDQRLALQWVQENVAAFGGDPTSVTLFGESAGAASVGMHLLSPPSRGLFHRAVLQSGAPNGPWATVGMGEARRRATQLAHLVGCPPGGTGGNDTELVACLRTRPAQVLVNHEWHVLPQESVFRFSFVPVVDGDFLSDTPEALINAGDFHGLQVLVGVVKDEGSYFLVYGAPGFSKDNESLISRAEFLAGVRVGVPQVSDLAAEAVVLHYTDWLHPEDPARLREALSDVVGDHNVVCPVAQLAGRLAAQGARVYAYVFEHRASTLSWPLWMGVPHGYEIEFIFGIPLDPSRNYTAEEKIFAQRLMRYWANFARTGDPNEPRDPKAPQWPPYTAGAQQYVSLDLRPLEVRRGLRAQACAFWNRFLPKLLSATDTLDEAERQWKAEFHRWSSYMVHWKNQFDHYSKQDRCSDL", "assay": "Acetylcholinesterase (AChE) small molecule antagonists: fluorescence cell-based qHTS assay (AID 1347398); further: nearly all actives have a fitted effect of over 50% in size", "details": "SH-SY5Y cells; Potency: AChE activity; outcome: AChE activity; series mostly up to 115 µM; activity change, negative = inhibition: at the top concentration", "procedure,_shortened": "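Read-out is Thiolite Green fluorescence at Ex/Em = 490/520 nm, formed by reaction with thiocholine released when cellular AChE in SH-SY5Y cells hydrolyzes acetylthiocholine. Compounds were preincubated 30 min at 37 C before substrate.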", "values": [{"smiles": "C=C(C)C1CC=C(C)CC1", "note": "(stereo not given)", "Potency": "inactive"}, {"smiles": "Cc1oc(-c2ccccc2)nc1CCOc1cccc2c1ccn2CCC(=O)O", "activity change, negative = inhibition": "-3.67% (inactive)"}, {"smiles": "CCCCCCCCCCCCI", "activity change, negative = inhibition": "-2.46% (inactive)"}, {"smiles": "O=C(CC(=O)c1ccccc1)c1ccccc1", "activity change, negative = inhibition": "-9.95% (inactive)"}, {"smiles": "NCCNCCO", "activity change, negative = inhibition": "-2.65% (inactive)"}, {"smiles": "Cc1cc(F)ccc1-c1cc(N2CC[C@@H](O)[C@H]2CO)ncc1N(C)C(=O)C(C)(C)c1cc(C(F)(F)F)cc(C(F)(F)F)c1", "activity change, negative = inhibition": "-16.8% (inactive)"}, {"smiles": "Cc1cc(C)c(N=Nc2c(O)c(S(=O)(=O)O)cc3cc(S(=O)(=O)O)ccc23)cc1C", "activity change, negative = inhibition": "-0.662% [at 10.5 µM] (inactive)"}, {"smiles": "CCCC1C(CC)=CC(CC)=CN1c1ccccc1", "note": "(stereo not given)", "activity change, negative = inhibition": "-13.7% (inactive)"}, {"smiles": "Cc1cc(=O)n(-c2ccccc2)n1C", "Potency": "inactive"}, {"smiles": "O=C(O)CCc1nc2ccccc2[nH]1", "activity change, negative = inhibition": "7.72% [at 53.7 µM] (inactive)"}, {"smiles": "O=Cc1ccccc1C=O", "Potency": "inactive"}, {"smiles": "CN(C)CCN(C)CCN(C)C", "activity change, negative = inhibition": "-11.3% (inactive)"}, {"smiles": "FC(F)(F)c1ccc(Cl)c(Cl)c1", "Potency": "inactive"}, {"smiles": "COCc1c(C(C)C)nc(C(C)C)c(/C=C/[C@@H](O)C[C@@H](O)CC(=O)O)c1-c1ccc(F)cc1", "activity change, negative = inhibition": "4.09% [at 53.7 µM] (inactive)"}, {"smiles": "CC(C)c1ccc(S(=O)(=O)O)cc1", "Potency": "inactive"}, {"smiles": "C=CCCC", "activity change, negative = inhibition": "1.04% (inactive)"}, {"smiles": "CC(O)CO", "note": "(stereo not given)", "Potency": "inactive"}, {"smiles": "CCCCCCCCCCCCCC", "activity change, negative = inhibition": "0.552% (inactive)"}, {"smiles": "CC(C)c1ccc2ncccc2c1", "activity change, negative = inhibition": "1.16% (inactive)"}, {"smiles": "O=C(c1ccc(O)cc1)c1ccc(O)cc1", "activity change, negative = inhibition": "-15.5% (inactive)"}, {"smiles": "O=[N+]([O-])c1ccccc1C(F)(F)F", "Potency": "inactive"}, {"smiles": "CC(C)(O)C#CC(C)(C)O", "activity change, negative = inhibition": "2.89% (inactive)"}, {"smiles": "N#CCC(=O)NN", "activity change, negative = inhibition": "0.889% [at 53.7 µM] (inactive)"}, {"smiles": "Cc1c(C2(c3cc(Br)c(O)c(Br)c3C)OS(=O)(=O)c3ccccc32)cc(Br)c(O)c1Br", "activity change, negative = inhibition": "-23% (inactive)"}, {"smiles": "CCCCCCCCOc1ccc(C(=O)c2ccccc2)c(O)c1", "Potency": "inactive"}, {"smiles": "CCCCCCCC/C=C\\CCCCCCCC(=O)O", "Potency": "inactive"}, {"smiles": "COCCOCC(OC)OC", "activity change, negative = inhibition": "4.26% [at 53.7 µM] (inactive)"}, {"smiles": "CC(C)=CCO", "Potency": "inactive"}, {"smiles": "O=[N+]([O-])c1ccc(/C=C/c2ccc([N+](=O)[O-])cc2S(=O)(=O)O)c(S(=O)(=O)O)c1", "Potency": "inactive"}, {"smiles": "O=C(O)Cc1ccccc1Nc1c(Cl)cccc1Cl", "Potency": "inactive"}, {"smiles": "C[C@@H](N)C(=O)O", "activity change, negative = inhibition": "5.63% [at 53.7 µM] (inactive)"}, {"smiles": "CC(=O)c1ccc(Cl)c(Cl)c1Cl", "activity change, negative = inhibition": "-2.49% (inactive)"}, {"smiles": "CC(C)(C)C(=O)c1ccccc1", "activity change, negative = inhibition": "-4.77% (inactive)"}, {"smiles": "c1ccc2cc3c(ccc4ccccc43)cc2c1", "Potency": "inactive"}, {"smiles": "COc1cccc(N(C)C(=S)Oc2ccc3c(c2)CCCC3)n1", "activity change, negative = inhibition": "-9.71% [at 53.7 µM] (inactive)"}, {"smiles": "CCCCC(CC)COC(=O)c1ccc(O)cc1", "note": "(stereo not given)", "activity change, negative = inhibition": "-19% (inactive)"}, {"smiles": "O=C1CCc2ccccc2O1", "Potency": "inactive"}, {"smiles": "CN(C)CCCN(C)C", "activity change, negative = inhibition": "0.828% [at 10.5 µM] (inactive)"}, {"smiles": "CCc1cccc(O)c1", "Potency": "inactive"}, {"smiles": "COC(=O)CCCCCCCC(=O)OC", "activity change, negative = inhibition": "2.89% (inactive)"}]}, {"biological_target": "Acetylcholinesterase (Homo sapiens) (UniProt P22303)", "assay": "Acetylcholinesterase (AChE) small molecule antagonists: enzyme-based qHTS assay with human liver microsomes (AID 1347399); further: nearly all actives have a fitted effect of over 60% in size", "details": "Potency: qHTS inhibition; outcome: qHTS inhibition; series mostly up to 115 µM; activity change, negative = inhibition: at the top concentration", "procedure,_shortened": "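Recombinant human AChE (50 mU/mL in the enzyme mix) and human liver microsomes (0.25 mg/mL final) were preincubated with compound and NADPH (0.25 mg/mL final) for 30 min at 37 C. Acetylthiocholine/DTNB was then added; thiocholine was read colorimetrically after 10 min at room temperature.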", "values": [{"smiles": "C=C(C)C1CC=C(C)CC1", "note": "(stereo not given)", "Potency": "inactive"}, {"smiles": "Cc1oc(-c2ccccc2)nc1CCOc1cccc2c1ccn2CCC(=O)O", "activity change, negative = inhibition": "5.23% (inactive)"}, {"smiles": "CCCCCCCCCCCCI", "activity change, negative = inhibition": "-0.162% (inactive)"}, {"smiles": "O=C(CC(=O)c1ccccc1)c1ccccc1", "activity change, negative = inhibition": "2.86% (inactive)"}, {"smiles": "NCCNCCO", "activity change, negative = inhibition": "0% (inactive)"}, {"smiles": "Cc1cc(F)ccc1-c1cc(N2CC[C@@H](O)[C@H]2CO)ncc1N(C)C(=O)C(C)(C)c1cc(C(F)(F)F)cc(C(F)(F)F)c1", "activity change, negative = inhibition": "0.224% (inactive)"}, {"smiles": "Cc1cc(C)c(N=Nc2c(O)c(S(=O)(=O)O)cc3cc(S(=O)(=O)O)ccc23)cc1C", "activity change, negative = inhibition": "0.432% [at 10.5 µM] (inactive)"}, {"smiles": "CCCC1C(CC)=CC(CC)=CN1c1ccccc1", "note": "(stereo not given)", "activity change, negative = inhibition": "-0.164% (inactive)"}, {"smiles": "Cc1cc(=O)n(-c2ccccc2)n1C", "Potency": "inactive"}, {"smiles": "O=C(O)CCc1nc2ccccc2[nH]1", "activity change, negative = inhibition": "0% [at 53 µM] (inactive)"}, {"smiles": "O=Cc1ccccc1C=O", "Potency": "inactive"}, {"smiles": "CN(C)CCN(C)CCN(C)C", "activity change, negative = inhibition": "2.98% (inactive)"}, {"smiles": "FC(F)(F)c1ccc(Cl)c(Cl)c1", "Potency": "inactive"}, {"smiles": "COCc1c(C(C)C)nc(C(C)C)c(/C=C/[C@@H](O)C[C@@H](O)CC(=O)O)c1-c1ccc(F)cc1", "Potency": "inactive"}, {"smiles": "CC(C)c1ccc(S(=O)(=O)O)cc1", "Potency": "inactive"}, {"smiles": "C=CCCC", "activity change, negative = inhibition": "5.28% (inactive)"}, {"smiles": "CC(O)CO", "note": "(stereo not given)", "Potency": "inactive"}, {"smiles": "CCCCCCCCCCCCCC", "activity change, negative = inhibition": "0.157% (inactive)"}, {"smiles": "CC(C)c1ccc2ncccc2c1", "activity change, negative = inhibition": "0.828% (inactive)"}, {"smiles": "O=C(c1ccc(O)cc1)c1ccc(O)cc1", "activity change, negative = inhibition": "1.5% (inactive)"}, {"smiles": "O=[N+]([O-])c1ccccc1C(F)(F)F", "Potency": "inactive"}, {"smiles": "CC(C)(O)C#CC(C)(C)O", "activity change, negative = inhibition": "-2.37% (inactive)"}, {"smiles": "N#CCC(=O)NN", "activity change, negative = inhibition": "0.673% [at 53 µM] (inactive)"}, {"smiles": "Cc1c(C2(c3cc(Br)c(O)c(Br)c3C)OS(=O)(=O)c3ccccc32)cc(Br)c(O)c1Br", "activity change, negative = inhibition": "12.9% (inactive)"}, {"smiles": "CCCCCCCCOc1ccc(C(=O)c2ccccc2)c(O)c1", "Potency": "inactive"}, {"smiles": "CCCCCCCC/C=C\\CCCCCCCC(=O)O", "Potency": "inactive"}, {"smiles": "COCCOCC(OC)OC", "activity change, negative = inhibition": "-0.504% [at 53 µM] (inactive)"}, {"smiles": "CC(C)=CCO", "Potency": "inactive"}, {"smiles": "O=[N+]([O-])c1ccc(/C=C/c2ccc([N+](=O)[O-])cc2S(=O)(=O)O)c(S(=O)(=O)O)c1", "Potency": "inactive"}, {"smiles": "O=C(O)Cc1ccccc1Nc1c(Cl)cccc1Cl", "Potency": "inactive"}, {"smiles": "C[C@@H](N)C(=O)O", "activity change, negative = inhibition": "-6% [at 53 µM] (inactive)"}, {"smiles": "CC(=O)c1ccc(Cl)c(Cl)c1Cl", "activity change, negative = inhibition": "-2.69% (inactive)"}, {"smiles": "CC(C)(C)C(=O)c1ccccc1", "activity change, negative = inhibition": "0.894% (inactive)"}, {"smiles": "c1ccc2cc3c(ccc4ccccc43)cc2c1", "Potency": "inactive"}, {"smiles": "COc1cccc(N(C)C(=S)Oc2ccc3c(c2)CCCC3)n1", "activity change, negative = inhibition": "1% [at 53 µM] (inactive)"}, {"smiles": "CCCCC(CC)COC(=O)c1ccc(O)cc1", "note": "(stereo not given)", "Potency": "inactive"}, {"smiles": "O=C1CCc2ccccc2O1", "Potency": "inactive"}, {"smiles": "CN(C)CCCN(C)C", "activity change, negative = inhibition": "0.146% [at 10.5 µM] (inactive)"}, {"smiles": "CCc1cccc(O)c1", "Potency": "inactive"}, {"smiles": "COC(=O)CCCCCCCC(=O)OC", "activity change, negative = inhibition": "-1.84% (inactive)"}]}]}
